Common to all, as to type: functional
Assay [1] deals with Plasmodium falciparum. Nature of the assay: GSK_TCMDC: Inhibition of Plasmodium falciparum 3D7 in whole red blood cells, using parasite LDH activity as an index of growth. Test compounds present at 2uM.
Assay [2] concerns Plasmodium falciparum. Nature of the assay: GSK_TCMDC: Inhibition of Plasmodium falciparum Dd2 in whole red blood cells, using parasite LDH activity as an index of growth. Test compounds present at 2uM.
For assay [3], the system named is HepG2. Nature of the assay: GSK_TCMDC: Percent inhibition of human HepG2 cell line. Test compounds present at 10uM.

Usually Inhibition stands for the percentage by which the read-out fell short of the control. A higher Inhibition goes with a strong effect.

Regarding `CC[C@H]1CN(Cc2ccccc2Br)CC[C@H]1CCCc1ccnc2ccc(O)cc12`, the figures for the Inhibition in assay [1], in assay [2] and in assay [3] were 86%, 2% and 12%, respectively.
Taken in the same sequence, the figures for `O=C1C(=Cc2c(O)ccc3ccccc23)SC(=NCc2ccccc2)N1Cc1ccccc1` were 98%, 98% and 0%.
On to `COc1ccc2nc(-c3cc(-c4ccc(NC(C)=O)cc4)cnc3N)[nH]c2c1`, for which the figures for the Inhibition in assay [1], in assay [2] and in assay [3] were 93%, 73% and 55%, respectively.
Consider `O=C(c1ccc(O)c(-c2cc(Cl)cc(Cl)c2)c1)N(CCO)CCO`, for which the Inhibition in assay [1] amounted to 94%; in assay [2] it was 62%; in assay [3], 1%.
As to `COc1ccc2nccc(N3CCC(NCc4ccc5c(n4)NC(=O)CS5)CC3)c2n1`, the Inhibition is recorded as 100% in assay [1], 63% in assay [2] and 14% in assay [3].
As for `CN1CCC(NCc2ccc(-c3cccc(S(=O)(=O)NCC4CCCO4)c3)cc2)CC1.O=C(O)C(F)(F)F` (stereo not drawn), the figures for the Inhibition in assay [1], in assay [2] and in assay [3] were 90%, 0% and 8%, respectively.
Taken in the same sequence, the figures for `Cc1ccc(-c2ccc3c(c2)C=C(C(=O)NCC2CCN(CC4CCN(C(=O)/C=C/c5ccc(Cl)c(Cl)c5)CC4)CC2)CCC3)cc1` were 99%, 70% and 96%.
Regarding `CN(C)CCNCc1cccc(-c2cccc(-c3nc4ccccc4[nH]3)c2)c1.O=C(O)C(F)(F)F`, the Inhibition worked out at 100% in assay [1], 63% in assay [2] and 7% in assay [3].
`CCc1nc(N)nc(N)c1-c1ccccc1`: the Inhibition is listed as 92% in assay [1], 1% in assay [2] and 53% in assay [3].
Taken in the same sequence, the figures for `Cc1cccc2nc(-c3cccc(-c4cccc(NC(=O)COc5ccccc5C(N)=O)c4)c3)[nH]c12` were 100%, 88% and 22%.
`O=C(Nc1ccc(F)cc1F)NC1CCN(c2ccnc3cc(Cl)ccc23)C1.O=C(O)C(F)(F)F` (stereo not drawn): the Inhibition in assay [1] is listed as 100%; in assay [2] it was 82%; in assay [3] it was 25%.
On to `CN1CCC[C@H]1COc1ccc(CN2CC[C@H](NC(=O)c3ccc(Cl)c(Cl)c3)C2)cc1Cl.O=C(O)C(F)(F)F`, for which the Inhibition in assay [1] is recorded as 97%; in assay [2] it was 44%; in assay [3] it was 53%.
Take `O=C(NCCCNc1ccnc2cc(Cl)ccc12)c1ccccc1F`: the Inhibition in assay [1] is on record as 100%; in assay [2], 97%; in assay [3], 18%.
Regarding `CC(=O)N(Cc1nc(-c2cc(C(F)(F)F)cc(C(F)(F)F)c2)cs1)c1c(C)cccc1C`, the Inhibition in assay [1] is recorded as 100%; in assay [2], 99%; in assay [3], 0%.
Taken in the same sequence, the figures for `Cc1c(C)c2c(c(C)c1O)CCC(C)(CCC(=O)O)O2` (stereo not drawn) were 96%, 0% and 8%.
`COc1ccc2nc3cc(Cl)ccc3c(NCCCCN)c2c1.Cl`: the Inhibition is given as 100% in assay [1], 62% in assay [2] and 52% in assay [3].
Taken in the same sequence, the figures for `CN(Cc1cccc(C#N)c1)C1CCN(c2cc(NC(=O)c3cccc(F)c3)ccn2)CC1.O=C(O)C(F)(F)F` were 98%, 15% and 0%.
Turning to `Fc1ccccc1-c1cc(Nc2ccncc2)nc(-c2cccnc2)n1`, the figures for the Inhibition in assay [1], in assay [2] and in assay [3] were 100%, 89% and 91%, respectively.
As to `COc1ccc2ncc(F)c(CCN3CC[C@@H](CNCc4nc5c(cc4C)SCC(=O)N5)C3)c2n1.Cl`, the Inhibition in assay [1] was determined as 91%; in assay [2] it was 42%; in assay [3] it was 14%.
As for `CCOC(=O)c1cnc2c(C(F)(F)F)cccc2c1Nc1ccc(O)cc1`, the Inhibition worked out at 96% in assay [1], 67% in assay [2] and 0% in assay [3].
As for `O=C(Nc1cccc(F)c1)N(Cc1ccc(-c2ccc(CN3CCNCC3)cc2)cc1)C1CCN(Cc2ccccc2)CC1.O=C(O)C(F)(F)F`, the values for the Inhibition in assay [1], in assay [2] and in assay [3] were 100%, 53% and 18%, respectively.
In the same order, the values of `COc1cc2c(cc1OC)CC(NCc1ccc(-c3ccc4nc[nH]c4c3)cc1)C2.O=C(O)C(F)(F)F` are 97%, 92% and 40%.
In the case of `CC(C)C[C@H](NC(=O)c1cc2ccccc2s1)C(=O)N[C@H]1CCN(Cc2ccc(I)c(OCCN3CCCC3)c2)C1.O=C(O)C(F)(F)F`, the Inhibition in assay [1] came to 92%; in assay [2] it was 88%; in assay [3], 3%.
With `COc1cccc([C@@H](CC(=O)Nc2cc(C(F)(F)F)ccc2OC)Nc2ccc(C#N)c3ccccc23)c1`, the Inhibition stood at 96% in assay [1], 53% in assay [2] and 19% in assay [3].
As to `Cc1noc(C)c1-c1cccc(CNCc2ccc(-c3ccc(-c4nc5cc(C(F)(F)F)ccc5[nH]4)cc3)cc2)c1.O=C(O)C(F)(F)F`, the Inhibition in assay [1] came to 100%; in assay [2], 97%; in assay [3] it was 35%.
As for `COc1cc(NC(=O)C(c2ccc(Cl)cc2)C(C)C)cc(OC)c1OC` (stereo not drawn), the Inhibition in assay [1] came to 100%; in assay [2] it was 100%; in assay [3], 10%.
As for `CC(C)(C)c1ccc(NC(=O)c2ccc(CN3CCCN(Cc4cccc(F)c4)CC3)cc2)cc1.O=C(O)C(F)(F)F`, the figures for the Inhibition in assay [1], in assay [2] and in assay [3] were 90%, 8% and 51%, respectively.
In the case of `Cc1[nH]cnc1CSCCNC(=N)NCCCCCCCCNC(=N)NCCSCc1nc[nH]c1C.Cl`, the Inhibition in assay [1] is 96%; in assay [2], 95%; in assay [3], 24%.
Taken in the same sequence, the figures for `COc1ccc2nccc([C@@H](O)CN3CCC(NC(=O)COc4nc(SCc5ccc(F)cc5)nc5c4CCC5)CC3)c2c1` were 96%, 78% and 29%.
Regarding `CN(C)c1cc(NN=Cc2cc(Cl)ccc2O)nc(N(C)C)n1`, the Inhibition in assay [1] came out at 98%; in assay [2], 98%; in assay [3], 3%.
For the compound `CC(C)C(=O)NC(Nc1ccc([N+](=O)[O-])cc1)C(Cl)(Cl)Cl` (stereo not drawn), the results for the Inhibition in assay [1], in assay [2] and in assay [3] were 97%, 84% and 7%, respectively.
In the same order, the values of `CCCCCNc1ccnc2cc(Cl)ccc12` are 97%, 99% and 12%.
In the same order, the values of `CCN(CC)CCOc1cc2c(cc1Br)-c1cc(Br)c(OCCN(CC)CC)cc1C2=NO.Cl` are 100%, 98% and 99%.
On to `Nc1nc(N)c2c(CCc3ccc4ccccc4c3)cccc2n1`, for which the Inhibition in assay [1] amounted to 100%; in assay [2], 6%; in assay [3], 56%.
Consider `COc1cccc2cc(C(=O)N[C@@H](CC(C)C)C(=O)N[C@H](C=NNC(=O)OC(C)(C)C)Cc3ccccc3)oc12`, for which the Inhibition in assay [1] is 99%; in assay [2] it was 88%; in assay [3] it was 11%.
For `Oc1ccc2[nH]c(-c3cccc(F)c3)nc2c1CN1CCC(N2CCCC2)CC1`, the values for the Inhibition in assay [1], in assay [2] and in assay [3] were 100%, 54% and 0%, respectively.
Turning to `C=CC[C@H](NC(=O)c1ccc(NS(=O)(=O)c2ccc3nc(N)[nH]c(=O)c3c2)cc1)C(=O)OCCCC`, the Inhibition in assay [1] was 97%; in assay [2], 2%; in assay [3] it was 61%.
For the compound `Cc1cccc(NC(=S)NC2CCN(CCCCCNC(=O)/C=C/c3ccc(Cl)c(Cl)c3)CC2)c1`, the Inhibition turned out to be 97% in assay [1], 19% in assay [2] and 14% in assay [3].
Turning to `CCCC(C)NC(=O)[C@H](Cc1ccccc1)NC(=O)c1ccc(O)c(-c2ccc(OC)cc2)c1` (stereo partly drawn), the Inhibition worked out at 85% in assay [1], 1% in assay [2] and 12% in assay [3].
For `CCOc1ccccc1C(=O)Nc1cccc(-c2nc3ncccn3c2C)c1`, the Inhibition amounted to 92% in assay [1], 88% in assay [2] and 0% in assay [3].
With `COc1ccc(-c2ccc(NC(=O)c3cccc(C#N)c3)cc2)cc1CN1CCN(C)CC1.O=C(O)C(F)(F)F`, the Inhibition in assay [1] was 100%; in assay [2], 59%; in assay [3], 26%.
`CC(=O)c1ccc2cc(C(=O)NC3CCC(CCN4CCc5ccc(-c6noc(C)n6)cc5CC4)CC3)[nH]c2c1.Cl` (stereo not drawn): the Inhibition came out at 81% in assay [1], 45% in assay [2] and 28% in assay [3].
For `CCN(CC)CCn1c2ccccc2c2ccc(C(=O)Nc3ccc4sc(C)nc4c3)cc21.Cl`, the results for the Inhibition in assay [1], in assay [2] and in assay [3] were 84%, 26% and 97%, respectively.
For the compound `CC(C)Oc1cccc(-c2ccc(C(=O)NCC3CCCN(Cc4cccc(C(F)(F)F)c4)C3)s2)c1.O=C(O)C(F)(F)F` (stereo not drawn), the Inhibition in assay [1] turned out to be 91%; in assay [2], 28%; in assay [3], 10%.
Turning to `Cc1ccc(Nc2ccnc3ccc(C(F)(F)F)cc23)cc1O.O=C(O)C(F)(F)F`, the Inhibition was determined as 100% in assay [1], 69% in assay [2] and 23% in assay [3].
As for `Cl.Fc1cc(CN2CCCC2)ccc1OCCCN1CCN(c2cccc(Cl)c2Cl)CC1`, the Inhibition in assay [1] worked out at 82%; in assay [2], 15%; in assay [3] it was 67%.
In the same order, the values of `NC(=O)c1c(Cl)nc2ccccc2c1Cl` are 91%, 0% and 2%.
Taken in the same sequence, the figures for `Cc1cccc2nc(-c3cccc(-c4cccc(CNCCc5ccncc5)c4)c3)[nH]c12.O=C(O)C(F)(F)F` were 100%, 99% and 20%.
In the same order, the values of `Br.Cc1ccnc(Nc2nc(-c3ccccn3)cs2)c1` are 100%, 87% and 45%.
Take `O=C(Cc1c[nH]cn1)Nc1ccc(-c2ccc(-c3nc4ccccc4[nH]3)s2)cc1`: the Inhibition amounted to 90% in assay [1], 34% in assay [2] and 44% in assay [3].
Turning to `Cc1cccc2nc(-c3ccc(-c4ccc(NC(=O)NCc5ccc(F)cc5)cc4)cc3)[nH]c12`, the Inhibition in assay [1] came to 100%; in assay [2], 99%; in assay [3], 70%.
Take `O=C(NCCCCNCC(Cc1cccc([O-])c1)c1ccccc1)c1ccc(NC(=O)c2ccc(Cl)cc2)cc1.[Na+]` (stereo not drawn): the results for the Inhibition in assay [1], in assay [2] and in assay [3] were 96%, 1% and 0%, respectively.
Taken in the same sequence, the figures for `Cc1cc(=O)c(C2CCC(c3ccc(Cl)cc3)CC2)c(C)[nH]1` (stereo not drawn) were 88%, 70% and 0%.
Take `CCOC(=O)c1ccc(NC(=O)Nc2ccc(-c3ccc(-c4nc5ccccc5[nH]4)cc3)cc2)cc1`: the Inhibition in assay [1] is reported as 100%; in assay [2], 100%; in assay [3], 49%.
Turning to `COc1ccc2c(CCNc3nc(SC)ncc3C(=O)NCCc3ccc(F)cc3)c[nH]c2c1.O=C(O)C(F)(F)F`, the Inhibition in assay [1] is reported as 91%; in assay [2] it was 49%; in assay [3], 3%.
Taken in the same sequence, the figures for `CNC(=O)Cc1ccc(C(=O)Nc2cccc(-c3csc(-c4nc5ccccc5[nH]4)c3)c2)cc1` were 95%, 69% and 36%.
`COc1ccccc1N1CCN(CCCCN(C(=O)Nc2cccc(Cl)c2)C(=O)Nc2cccc(Cl)c2)CC1.Cl`: the results for the Inhibition in assay [1], in assay [2] and in assay [3] were 100%, 65% and 4%, respectively.
On to `CN(C)CCCOc1ccccc1CN1CC[C@H](NC(=O)c2ccc(Cl)c(Cl)c2)C1.O=C(O)C(F)(F)F`, for which the Inhibition is given as 94% in assay [1], 54% in assay [2] and 42% in assay [3].
Regarding `CCN(CC)CCON=Cc1cc(C)c2[nH]c3ccc(OCc4ccccc4)cc3c2c1C`, the Inhibition stood at 98% in assay [1], 29% in assay [2] and 29% in assay [3].
On to `CCS(=O)(=O)Nc1ccc2c(c1)/C(=C(/Nc1ccc(CN3CCCCC3)cc1)c1ccccc1)C(=O)N2` [HESPERADIN], for which the Inhibition in assay [1] amounted to 87%; in assay [2], 74%; in assay [3], 53%.
For the compound `O=C(NC1CC1)c1ccc(N2CCC(Oc3ccc(F)cc3)CC2)nc1`, the Inhibition in assay [1] turned out to be 89%; in assay [2], 79%; in assay [3] it was 0%.

These data come from ChEMBL document CHEMBL1157539, “Thousands of chemical starting points for antimalarial lead identification” (Nature, 2010).
